Measured values taken from PubChem BioAssay AID1053125 (Broad Institute, 2014).
Potency and affinity values are given separately. Active and inactive are the calls of the source.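 Rule for the calls: active = viability loss whose fitted half-maximal concentration is at most twice the top valid tested dose; inconclusive = flat curve with 30 to 70% loss, or poor fit; inactive = the rest.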

Experiment: viability loss in HepG2 liver cells – cell-based, ATP luminescence, cherry-pick, set 6, cytotoxicity control, dose response (AID 1053125);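 note: negative values mean loss of viability signal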
Settings: ATP luminescence (CellTiter-Glo), 72 h; series mostly up to 26 µM

Structure (SMILES)	outcome
O=C(Cn1ccc([N+](=O)[O-])n1)N1CCCCCC1	inactive
CCC(C)NC(=S)N1CCN(Cc2ccc3c(c2)OCO3)CC1 (stereo not given)	inactive
CCC(C)n1c(=N)c(C#N)cc2c(=O)n3cc(C)ccc3nc21 (stereo not given)	inactive
CN1c2ccc(Cl)cc2C(=O)NC1C1CC=CCC1 (stereo not given)	inactive
N#Cc1ccc(OCC(=O)OCC(=O)N2CCc3ccccc32)cc1	inactive
CCOc1ccc(C(=O)c2cc3ccc(O)cc3oc2=O)cc1	inactive
CCOCCCNc1nc2nc3ccc(C)cn3c(=O)c2cc1C(=O)NCC1CCCO1 (stereo not given)	inactive
Cc1cccn2c(=O)c3cc(C(N)=S)c(=N)n(CCCOC(C)C)c3nc12	inactive
NC(=O)c1c(NC(=O)Cc2ccccc2)sc2c1CCN(Cc1ccccc1)C2	inactive
CCNc1nc2nc3ccc(C)cn3c(=O)c2cc1C(=O)NCC1CCCO1 (stereo not given)	inactive
CC(=O)Oc1ccc(C(=O)Nc2cc(C)on2)cc1	inactive
CC(C)c1ccc(/C=C2\Oc3c(ccc(O)c3CN3CCN(C)CC3)C2=O)cc1	inactive
COc1ccccc1C(=O)c1cc2ccc(O)cc2oc1=O	inactive
CCN(CC)c1ccc2cc(S(=O)(=O)c3ccc(Cl)cc3)c(=O)oc2c1	inactive
O=C(C1=NN(c2ccccc2)C2C(=O)N(c3ccccc3)C(=O)C12)c1ccccc1 (stereo not given)	inactive
COc1ccc(CCN=C(N)NS(=O)(=O)c2ccc(F)cc2)cc1	inactive
Cc1ccc2nc3c(cc(S(=O)(=O)c4ccccc4)c(=N)n3Cc3ccco3)c(=O)n2c1	inactive
Cc1ccc(-c2nc3ccsc3c(=O)[nH]2)cc1	inactive

Structure (SMILES)	outcome
O=C(O)c1ccc(N2N=C(c3ccccc3)CC2c2ccccc2)cc1 (stereo not given)	inactive
COc1ccc(C2c3ccc(O)cc3Oc3ncn4nc(-c5ccccn5)nc4c32)cc1 (stereo not given)	inactive
CCCN1CCN(C(=O)c2ccc(CS(=O)c3ccc(Br)cc3)o2)CC1 (stereo not given)	inactive
CCOc1ccc(S(=O)(=O)Nc2ccc(C(=O)N(CC)CC(=O)NCc3cccs3)cc2)cc1	inactive
Nc1ccc2nc(-c3ccccc3)cnc2c1	inactive
CN(C)C(=O)CSc1nc2ccc(C(=O)c3ccccc3)cc2[nH]1	inactive
Cc1nc2ccccc2c2oc(C(=O)NCCCN3CCC(C)CC3)cc12	inactive
CC1(C)CC(=O)C2=C(C1)OC(N)=C(C#N)[C@@H]2c1ccccc1[N+](=O)[O-]	inactive
CC(=O)OC[C@@H]1CN(Cc2ccccc2)C[C@H](n2cnc3c(N(C)C(C)C)ncnc32)O1	inactive
O=C(O)c1cccc(Nc2nc(-c3cc4ccccc4oc3=O)cs2)c1	inactive
Cn1cc(C(c2ccccc2OCC(=O)O)c2cn(C)c3ccccc23)c2ccccc21	inactive
Cc1cccn2c(=O)c3cc(C(=O)NCc4ccco4)c(=N)n(CCc4ccccc4)c3nc12	inactive
COc1ccccc1NS(=O)(=O)c1cc(NC(=O)CCNC(C)=O)ccc1C	inactive
O=C(NS(=O)(=O)c1ccc(Cl)s1)c1ccccc1	inactive
COc1ccc(Br)c(Cn2c(C)c(C(=O)NCc3ccc4c(c3)OCCO4)sc2=O)c1	inactive
CN(C)/C=C/C(=O)c1c(F)cccc1F	inactive
Cc1ccc2c(c1)-c1c(cnn1CC(=O)Nc1ccccc1N1CCN(C)CC1)CO2	inactive
